Bioassay records as filed in PubChem BioAssay.
The entries come from a sample that favours hits as a whole.
mHTT-CaM PPI inh: mHTT-calmodulin interaction abrogation. inhibition, % at 15 µM. P42858. hit rate 3.6% among 190,000. AlphaScreen His-mHTT/GST-CaM binding, luminescence;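 further: 0% = both proteins with DMSO and 100% = one protein alone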
Target sequence (P42858 whole entry, looked up, stated change not applied): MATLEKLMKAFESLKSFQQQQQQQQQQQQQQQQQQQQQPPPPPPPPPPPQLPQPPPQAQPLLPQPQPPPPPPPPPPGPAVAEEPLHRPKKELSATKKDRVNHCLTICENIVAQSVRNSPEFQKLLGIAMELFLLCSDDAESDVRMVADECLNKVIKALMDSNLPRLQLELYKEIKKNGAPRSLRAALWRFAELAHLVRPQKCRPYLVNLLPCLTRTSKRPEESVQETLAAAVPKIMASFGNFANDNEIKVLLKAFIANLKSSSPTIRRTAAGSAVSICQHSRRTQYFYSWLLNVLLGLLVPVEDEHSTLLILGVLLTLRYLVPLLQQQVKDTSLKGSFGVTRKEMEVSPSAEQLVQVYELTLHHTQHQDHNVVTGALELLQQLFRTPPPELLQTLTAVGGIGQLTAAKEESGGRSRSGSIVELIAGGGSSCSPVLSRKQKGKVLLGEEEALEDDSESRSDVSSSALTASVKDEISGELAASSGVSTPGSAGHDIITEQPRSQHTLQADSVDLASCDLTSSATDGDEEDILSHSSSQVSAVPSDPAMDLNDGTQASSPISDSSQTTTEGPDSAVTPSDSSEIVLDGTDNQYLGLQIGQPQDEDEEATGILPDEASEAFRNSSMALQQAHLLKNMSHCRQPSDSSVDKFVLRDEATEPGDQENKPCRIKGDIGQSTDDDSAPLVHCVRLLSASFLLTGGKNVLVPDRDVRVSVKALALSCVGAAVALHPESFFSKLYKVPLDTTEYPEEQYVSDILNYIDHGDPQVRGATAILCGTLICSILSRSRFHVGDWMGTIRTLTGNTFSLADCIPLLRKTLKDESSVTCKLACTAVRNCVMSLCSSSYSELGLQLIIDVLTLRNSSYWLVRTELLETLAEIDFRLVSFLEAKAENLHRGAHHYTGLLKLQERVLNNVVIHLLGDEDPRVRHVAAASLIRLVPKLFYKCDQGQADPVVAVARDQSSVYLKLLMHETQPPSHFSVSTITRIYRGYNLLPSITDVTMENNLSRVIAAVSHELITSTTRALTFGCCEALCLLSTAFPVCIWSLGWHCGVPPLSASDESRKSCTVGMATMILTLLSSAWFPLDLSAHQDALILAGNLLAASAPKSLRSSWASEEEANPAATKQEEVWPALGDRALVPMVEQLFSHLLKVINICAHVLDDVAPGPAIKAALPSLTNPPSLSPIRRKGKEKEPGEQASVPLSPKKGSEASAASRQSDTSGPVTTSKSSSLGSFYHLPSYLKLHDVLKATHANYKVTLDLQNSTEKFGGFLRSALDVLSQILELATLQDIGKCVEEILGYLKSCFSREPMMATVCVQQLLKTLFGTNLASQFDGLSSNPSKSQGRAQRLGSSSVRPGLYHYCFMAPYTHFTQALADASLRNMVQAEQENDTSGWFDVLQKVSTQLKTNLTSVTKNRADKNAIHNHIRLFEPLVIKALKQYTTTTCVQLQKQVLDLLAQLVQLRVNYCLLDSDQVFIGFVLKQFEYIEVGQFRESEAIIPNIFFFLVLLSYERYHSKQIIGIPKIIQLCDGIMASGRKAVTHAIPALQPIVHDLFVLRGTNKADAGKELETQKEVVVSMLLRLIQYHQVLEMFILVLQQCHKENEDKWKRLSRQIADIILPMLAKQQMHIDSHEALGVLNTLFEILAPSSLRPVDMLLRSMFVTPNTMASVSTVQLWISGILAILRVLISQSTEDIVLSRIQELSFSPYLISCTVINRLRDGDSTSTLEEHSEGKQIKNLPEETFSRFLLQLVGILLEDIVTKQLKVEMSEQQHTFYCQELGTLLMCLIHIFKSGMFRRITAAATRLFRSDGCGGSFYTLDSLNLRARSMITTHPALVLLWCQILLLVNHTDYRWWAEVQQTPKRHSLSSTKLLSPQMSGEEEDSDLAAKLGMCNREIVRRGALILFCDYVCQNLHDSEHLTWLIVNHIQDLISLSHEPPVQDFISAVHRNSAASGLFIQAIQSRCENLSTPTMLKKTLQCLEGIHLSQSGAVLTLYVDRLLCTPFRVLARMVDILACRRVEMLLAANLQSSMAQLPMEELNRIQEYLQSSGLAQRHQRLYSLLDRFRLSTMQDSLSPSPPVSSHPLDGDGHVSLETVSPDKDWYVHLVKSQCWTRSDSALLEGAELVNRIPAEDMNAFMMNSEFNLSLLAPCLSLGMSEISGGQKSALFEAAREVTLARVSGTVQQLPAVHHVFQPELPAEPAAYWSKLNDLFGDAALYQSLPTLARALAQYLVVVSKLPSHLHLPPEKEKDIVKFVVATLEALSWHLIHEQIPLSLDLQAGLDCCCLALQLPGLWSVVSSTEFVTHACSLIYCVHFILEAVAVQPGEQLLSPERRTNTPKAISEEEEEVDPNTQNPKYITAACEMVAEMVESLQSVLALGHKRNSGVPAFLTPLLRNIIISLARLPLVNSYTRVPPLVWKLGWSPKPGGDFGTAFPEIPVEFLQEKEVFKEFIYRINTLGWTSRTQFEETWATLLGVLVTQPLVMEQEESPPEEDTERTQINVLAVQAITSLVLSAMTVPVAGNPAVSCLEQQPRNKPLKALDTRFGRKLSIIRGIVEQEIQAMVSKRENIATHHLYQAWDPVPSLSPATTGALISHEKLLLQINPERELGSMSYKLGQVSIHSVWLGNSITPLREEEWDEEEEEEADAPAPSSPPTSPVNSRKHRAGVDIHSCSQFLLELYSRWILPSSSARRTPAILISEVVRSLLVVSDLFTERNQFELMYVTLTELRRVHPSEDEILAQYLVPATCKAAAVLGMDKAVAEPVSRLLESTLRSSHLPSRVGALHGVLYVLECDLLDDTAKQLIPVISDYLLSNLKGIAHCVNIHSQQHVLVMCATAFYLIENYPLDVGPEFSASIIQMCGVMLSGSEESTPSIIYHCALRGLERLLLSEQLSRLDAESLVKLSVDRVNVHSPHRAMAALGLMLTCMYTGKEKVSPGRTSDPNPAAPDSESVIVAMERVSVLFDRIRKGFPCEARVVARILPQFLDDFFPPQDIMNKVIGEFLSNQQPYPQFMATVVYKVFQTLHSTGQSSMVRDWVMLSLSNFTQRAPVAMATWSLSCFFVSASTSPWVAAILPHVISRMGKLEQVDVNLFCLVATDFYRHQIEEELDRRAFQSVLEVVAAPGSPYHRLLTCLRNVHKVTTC
Pf apPOL inh: Pf-apPOL DNA polymerase inhibition; inhibition, % at 10 µM; hit rate 0.25% among 210,000; AID 1794808; Recombinant Pf-apPOL, molecular beacon fluorescence, 1.5 h
An asterisk follows results filed as active; . = no result given. No stated cut-off is given here; in the data, active means inhibition above about 50%; inactive means the rest.

SMILES	mHTT-CaM PPI inh	Pf apPOL inh
CCOc1ccccc1C(=O)N1CCC(CCOC)CC1	-4	67*
CC(Oc1ccccc1F)C(=O)NCCN1CCCCC1 (stereo unspecified)	-1	-3
COC(=O)C1CN(CCc2ccccc2)CCS(=O)(=O)N1Cc1ccc(C(F)(F)F)cc1 (stereo unspecified)	77*	-1
Cc1ccc(Cl)cc1NC(=O)C1CC(=O)N(CCc2c[nH]c3ccc(F)cc23)C1 (stereo unspecified)	89*	-4
CCC(C)NC(=O)C1CCCN(S(=O)(=O)N2CC(C)CC(C)C2)C1 (stereo unspecified)	-9	-14
CC(C)CN1CCC(=O)N([C@H](COc2ccccc2)Cc2ccccc2)CC1	19	-6
CCOCc1cn(CC(=O)c2ccccc2)c(C)nc1=N	-1	2
Cc1ccc(N2C(=O)CC(N3CCN(Cc4ccccc4)CC3)C2=O)c(Cl)c1 (stereo unspecified)	-3	5
CCOc1cc(/C=C2\SC(=N)NC2=O)ccc1OC	11	-1
Clc1ccccc1N1CCN(C/C=C/c2ccccc2)CC1	62*	-2
CCOc1ccc(S(=O)(=O)N2CCSC2c2cccc([N+](=O)[O-])c2)cc1 (stereo unspecified)	1	-2
COc1cc(C(=O)Nc2c3c(nn2-c2ccc(C)cc2C)CSC3)cc(OC)c1OC	-2	-7
CCc1ccccc1NC(=O)C1CC(=O)N(CCc2c[nH]c3ccc(F)cc23)C1 (stereo unspecified)	6	-3
CCOC(=O)c1cccc(NC(=O)N2CC(CC)Oc3ccccc32)c1 (stereo unspecified)	-19	-3
O=C(Nc1ccc2cn[nH]c2c1)c1ccc([N+](=O)[O-])o1	1	9
COc1ccc(CC(=O)Nc2ccc(Nc3cc(OC)nc(C)n3)cc2)cc1	8	-3
Cc1ccc2c(c1)C(=O)NC1(CCN(C(=O)NC3CCCCC3)CC1)N2C	0	0
O=C(CN1CCOCC1)Nc1sc2c(c1C(=O)Nc1ccc(Cl)cc1)CCC2	0	0
CCOc1ccccc1C(=O)N1CCn2cnnc2C1	-10	-2
COc1ccc(Cl)cc1S(=O)(=O)NC1CCCCC1	-4	1
Cc1ccc(C2CC(c3cc(Cl)ccc3O)=NC3(CCN(C)CC3)N2)cc1 (stereo unspecified)	100*	6
COc1ncc(C(=O)Nc2cc(C)ccc2C)c(C)n1	-4	-1
O=C(NC1CCCC1)c1ccc2ncc3c(=O)n(-c4ccc(Cl)cc4)[nH]c3c2c1	86*	5
CC(=O)Nc1ccc(S(=O)(=O)Nc2ccc3c(c2)OC(C)(C)O3)cc1	4	-1
CCCn1ncc(N2CCC(C(=O)Nc3cc(C)ccc3OC)CC2)cc1=O	77*	-2
SMILES	mHTT-CaM PPI inh	Pf apPOL inh
COc1cccc(NC(=O)c2ccc(Br)o2)c1	-5	-11
CCC(C)c1ccccc1OCC(O)CNC(C)(C)C(C)(C)C (stereo unspecified)	100*	-6
CN(Cc1ccco1)S(=O)(=O)c1ccc2[nH]c3c(c2c1)CCCCC3	78*	-4
CC(C)C(=O)Nc1ccc(C2(C(=O)N(C)C)CCCCC2)cc1	-4	-1
COc1ccc(C)cc1NC(=O)N1CCCC1c1ccc(Cl)cc1 (stereo unspecified)	-2	-4
Cc1nn(CC(O)COC(c2ccccc2)c2ccccc2)c(C)c1Br (stereo unspecified)	99*	-1
CC(C)NC(=O)c1ccc2ncc3c(=O)n(-c4ccc(F)cc4)[nH]c3c2c1	5	10
O=c1cc(-c2ccccc2)c2ccc(O)c(CN3CCOCC3)c2o1	-10	2
Cc1ccc2c(c1)C(=O)NC1(CCN(C(=O)NCc3ccc(F)cc3)CC1)N2C	-4	-8
O=C1C(=O)N(Cc2ccc(Cl)c(Cl)c2)c2ccc(Br)cc21	100*	2
CCC(C)(C)C1CCc2c(sc(N)c2C#N)C1 (stereo unspecified)	.	97*
O=C1ON=C(CSc2ccccc2)C1=Cc1ccccc1	.	61*
O=C(O)c1cc(Cl)c(Cl)cc1C(=O)Nc1cccnc1	-5	55*
O=C1CCCC2=C1C(c1ccc3c(c1)OCO3)C1C(=O)c3ccccc3C1=N2 (stereo unspecified)	55*	-5
Cc1ccccc1CNC(=O)c1cc2n(n1)CCCN(Cc1ccc(Cl)cc1)C2=O	52*	-4
CC(C)CN1CCN(C(=O)c2cc3c(n2C)CCN(Cc2cccc(F)c2)C3)CC1	12	-6
Cc1cccc(NCN2C(=O)S/C(=C\c3ccc(F)cc3)C2=O)c1	55*	-1
CC(=O)Nc1nc(N)n(-c2ccccc2)n1	-1	-1
CC[C@@H]1CC=C[C@H]2[C@H]1C(=O)N(Cc1ccccc1)[C@H]2c1ccoc1	85*	-1
CCC(=O)N1CCc2sc(S(=O)(=O)N3CCN(c4cccc(C)c4)CC3)cc2C1	19	-5
Cc1cccc(C2CC(c3ccc(Br)cc3)Nc3nc(N)nn32)c1 (stereo unspecified)	55*	0
Cc1sc(NC(=O)c2cc(-c3ccc4c(c3)OCO4)nc3ccccc23)c(C(N)=O)c1C	3	-8
CC(=O)Nc1ccc(S(=O)(=O)NCCCNc2ccc([N+](=O)[O-])cc2Cl)cc1	11	-6
Cc1cc(C)c(NC(=O)C2CCN(c3nccc(C)n3)CC2)c(C)c1	-10	1
O=[N+]([O-])c1cc(CN2CCN(c3ccccc3)CC2)c(O)c2ncccc12	100*	2
SMILES	mHTT-CaM PPI inh	Pf apPOL inh
COc1ccccc1CC(=O)N1CCC2(C1)NCc1ccccc1NC2=NC(C)(C)C (stereo unspecified)	47	-5
O=C(Cc1csc(NC(=O)c2ncccn2)n1)NCc1ccccc1Cl	98*	-18
CCCNC(=O)c1cnn2c(C)c(Cc3ccc(F)cc3)c(C)nc12	-1	-4
OCc1cn(-c2ccccc2)nc1-c1cccnc1	-3	-1
Cc1cc(C)n2nc(SCC(=O)Nc3ccc(C)c(Cl)c3)nc2n1	51*	-9
O=C(Nc1ccc(C(F)(F)F)cc1)C(NS(=O)(=O)c1cccs1)c1ccccc1 (stereo unspecified)	84*	-1
CCCc1cc2c(=O)c(-c3ccc4c(c3)OCCCO4)c(C)oc2cc1OC	0	-3
Cc1ccc2ncc3c(=O)n(CC(=O)Nc4ccc(Cl)cc4)[nH]c3c2c1	16	1
O=C1NC(=O)/C(=C/c2cc(Br)cc(Cl)c2O)S1	60*	-2
CCC(=O)N1CCN(S(=O)(=O)c2ccc(C)cc2)C1c1ccccc1 (stereo unspecified)	-10	-8
O=C(O)C1CC=CCC1C(=O)Nc1nc(-c2ccc(Cl)cc2)cs1 (stereo unspecified)	-3	-2
COc1ccc(OC)c(Nc2nc(-c3ccncc3)cs2)c1	6	-10
COc1ccc(OC)c(C2C=C(Nc3ccccc3)C(=O)N2c2ccccc2)c1 (stereo unspecified)	5	-7
Cc1cccc(COC[C@H](Cc2ccccc2)N2CCN(C(=O)c3ccc(C(F)(F)F)cc3)CCC2=O)c1	99*	-5
Cc1ccc(N=Cc2nc(-c3ccccc3F)oc2O)cc1	34	-6
COc1cccc(C2=N/C(=C/c3cc(OC)c(OC)cc3OC)C(=O)O2)c1	30	3
COc1cc(/C=C2/C(=O)N(c3ccccc3)N=C2C)cc(Br)c1O	55*	7
COc1ccc(OC)c(C2C=C(c3ccc(C)cc3)Nc3ncnn32)c1 (stereo unspecified)	37	-4
CCc1nnc(NC(=O)c2ccc(OC)c([N+](=O)[O-])c2)s1	0	0
COc1ccc(-c2ncc3c(n2)CCN(C(=O)Nc2cccc(Cl)c2C)C3)cc1	-7	-4
